Pf growth 48h – inhibits P. falciparum growth in the first generation, 48 h; P. falciparum luciferase growth in erythrocytes, 48 h; Potency, µM (highest dose often 28.7 µM), for the others: top-dose activity change, negative = inhibition, actives largely listed as inhibitors; 310,000 compounds, 5.9% hits; AID 504832; note: potency is the fitted concentration of half-maximal effect; % is set by controls: 0 for no effect and ±100 for the full control effect
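Parasite viability was followed by luminescence of a genomically integrated firefly luciferase. Cultures held 0.1% parasitemia at 2% hematocrit (final), incubated under 5% CO2 at 37 C.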
Shiga inhibitor – blocks Shiga toxin action in Vero cells; Vero cells, Shiga toxin protein synthesis inhibition reporter; inhibition, % at 38.7 µM; 290,000 compounds, 9.2% hits; AID 2315; in the data active = inhibition mostly above about 28%, no sharp cut-off; inactive = mostly below about 43%; note: 0% is about no effect
Pf growth 96h – P. falciparum growth inhibition at 96 hour, primary screen for plastid delayed-death inhibitors. Potency, µM (top dose mostly 28.7 µM), for inactives: top-dose activity change, negative = inhibition, actives largely listed as inhibitors. P. falciparum luciferase reporter growth, 96 h. 320,000 compounds, 6.9% hits; note: potency is the fitted concentration of half-maximal effect; % is set by controls: 0 for no effect and ±100 for the full control effect
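Two parasite generations (96 h, 37 C, 5% CO2) of compound exposure in infected erythrocytes (0.05% parasitemia, 2% hematocrit). Luciferase-reporter P. falciparum; decreased luminescence indicates inhibited growth, aimed at apicoplast-acting delayed death.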
CHX counter – affects cycloheximide protein synthesis inhibition readout, counter-screen | cell reporter, cycloheximide protein synthesis inhibition counterscreen | 300,000 compounds, 12% hits | max response, %; in the data active = max response mostly above about 13%, no sharp cut-off; inactive = mostly below about 14%; note: read at 38.3 µM for the half of the compounds with a filed dose; 0% is about no effect
* = called active by the depositor; u = inconclusive; x = no result given; [ ] = another dose, or the depositor's remark. This is a sample that favours compounds with a hit; in the whole collection about 21% have one here. Unless noted, calls come from the whole dose curve; as a rule, active = well fitted inhibition curve with a large enough effect; inconclusive = small, poorly fitted or top-dose-only effect, or another doubt; inactive = no such curve, though single readings can be large or run the other way.

SMILES	Pf growth 48h	Shiga inhibitor	Pf growth 96h	CHX counter
O=C(NC(=S)Nc1ccccc1F)c1ccc(Br)o1	112%	124*	14%	33*
CCOC(=O)c1sc(=NC(=O)c2ccco2)n(C)c1C	205%	73*	148%	60*
COC(=O)[C@@]12CCCCN1[C@H](c1ccc(-c3cc(C(C)=O)cs3)c(OC)c1)[C@H]1C(=O)N(C)C(=O)[C@H]12	4.1µM*	x	u	x
O=C(Nc1ccccc1)c1ccc(N2CCN(c3ccccc3)CC2)c(S(=O)(=O)N2CCOCC2)c1	x	-16	4.1µM*	-5
Cc1cccc(/C=N/NC(=O)c2cc(-c3cccnc3)nc3ccccc23)c1	u	9	u	-1
O=C1/C(=C/c2cccnc2)CCC/C1=C\c1cccnc1	10µM*	-5	13µM*	-2
CCO[C@H]1OC(C(=O)N2CCN(Cc3ccc4c(c3)OCO4)CC2)=C[C@@H](C)[C@@H]1CCCO	-1%	2	3%	1
Cc1ccc(-n2c(C)cc(C(=S)N3CCOCC3)c2C)cc1C	u	15	10µM*	-1
Cn1c(COc2ccccc2)nc2ccccc21	39%	67*	-8%	32*
COc1cccc(OCc2cc(C(=O)NCC3CCCCC3)no2)c1	20%	38*	12µM*	35*
O=C(NCCCCc1ccccc1)c1cccc([N+](=O)[O-])c1	11%	-8	56%	-3
Cc1ccc(C)c(NC(=O)c2cc(=O)c3ccccc3o2)c1	117%	17	13µM*	33*
CC(=O)Oc1ccc(/C(C)=N/N2CCN(Cc3ccc(C)cc3)CC2)cc1	u	-7	u	1
CO[C@H]1OC2O[C@@]3(C)CC[C@H]4[C@H](C)CC[C@@H]([C@H]1C)[C@@]24OO3 (stereo not given in full)	0.0048µM*	x	0.0048µM*	x
COCCCNC(=S)N/N=C/c1ccc(OC)c(Br)c1	7%	-8	u	11
Cc1ccc(S(=O)(=O)N2CCN(S(=O)(=O)c3ccc(C)cc3)C2c2ccccc2)cc1	u	-3	x	2
Cc1nc(C)n(C(C)CC(=O)O)n1 (stereo not given)	-14%	-2	-12%	-2
Cc1ccc(NP(=O)(Nc2ccc(C)cc2)Oc2ccccc2)cc1	208%	20	-29%	24*
O=S(=O)(Nc1ccc(N2CCCCC2)cc1)c1cccc2cccnc12	-9%	-3	-26%	7
Cc1ccc(-c2cc(-c3ccccc3)nc(NN)n2)cc1	u	-3	49%	-2
Cn1c(SCC(=O)N2CC(=O)Nc3ccccc32)nnc1C(F)(F)F	-26%	x	8%	x
CC(C(=O)NCc1ccccc1)n1cc([N+](=O)[O-])cn1 (stereo not given)	12%	6	-27%	8
O=C1CSC(c2cccnc2)N1Cc1ccc(Cl)c(Cl)c1 (stereo not given)	u	-16	-11%	4
CCOC(=O)c1c(C)[nH]c(C)c1C(=O)CSc1nc2ccccc2c(=O)n1-c1ccccc1C	10µM*	31	u	-1
O=[N+]([O-])c1ccc(/C=N/Nc2nc3ccccc3o2)cc1	129%	48*	9.3µM*	31*
SMILES	Pf growth 48h	Shiga inhibitor	Pf growth 96h	CHX counter
O=C(O)c1ccc(Nc2ncnc3ccccc23)cc1	31%	20	9%	16*
COc1ccc(C(CCN2CCCC(C)C2)c2c(OC)cc(OC)c3c(C)cc(=O)oc23)cc1 (stereo not given)	2.9µM*	-2	2.6µM*	-5
Cc1onc(-c2ccccc2Cl)c1C(=O)NC(C)c1ccccc1 (stereo not given)	-21%	-1	13µM*	-1
Nc1nc(Nc2cccc(F)c2)nc(NCCO)c1[N+](=O)[O-]	u	-2	u	7
CC(C)(C)n1ncc2c(=O)n(CC(=O)c3ccc(Cl)cc3)cnc21	142%	84*	u	78*
N/C(=N\NC(=O)c1ccccc1)c1cc2ccccc2oc1=O	-26%	-6	-2%	7
COc1ccccc1N/C(=N/c1nc(C)cc(C)n1)NC(C)=O	-20%	-9	19%	-1
COc1ccc(C2(C)NC(=O)NC2=O)cc1OC (stereo not given)	10%	-7	35%	0
Nc1nc(-c2ccc(Br)s2)c(Br)s1	14%	63*	x	38*
CNC(=O)N(C1=NCC(C)(C)S1)c1ccc(F)c(Cl)c1	x	1	7.4µM*	-5
O=C(Cc1ccccc1)NN1C(=O)/C(=C/c2ccccc2C(=O)O)SC1=S	37%	20	12µM*	-1
C=CCNC(=S)/N=c1/ccccn1CCC	0%	-32	-2%	-2
